Assay results from PubChem BioAssay AID485358 (National Center for Advancing Translational Sciences (NCATS), 2010).
Among all 340,000 compounds or so, about 1,800 (0.53%) were called active. This is one part of a sample in which actives are shown more often than they occur.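 Rule for the calls: active = activation over 3 SD above normal in the single-dose calcium agonist read (cut at about 30% in these data); inactive = the rest.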

These molecules were tested against D(2) dopamine receptor (Homo sapiens) (UniProt P14416) (assay: HTS Assay for Allosteric Agonists of the Human D2 Dopamine Receptor: Primary Screen for Agonists). Details: HEK293 T-REx D2 cells, calcium flux agonist mode; at 2 µM; active compounds read high.
Chain of D(2) dopamine receptor (Homo sapiens) (P14416 whole entry, looked up): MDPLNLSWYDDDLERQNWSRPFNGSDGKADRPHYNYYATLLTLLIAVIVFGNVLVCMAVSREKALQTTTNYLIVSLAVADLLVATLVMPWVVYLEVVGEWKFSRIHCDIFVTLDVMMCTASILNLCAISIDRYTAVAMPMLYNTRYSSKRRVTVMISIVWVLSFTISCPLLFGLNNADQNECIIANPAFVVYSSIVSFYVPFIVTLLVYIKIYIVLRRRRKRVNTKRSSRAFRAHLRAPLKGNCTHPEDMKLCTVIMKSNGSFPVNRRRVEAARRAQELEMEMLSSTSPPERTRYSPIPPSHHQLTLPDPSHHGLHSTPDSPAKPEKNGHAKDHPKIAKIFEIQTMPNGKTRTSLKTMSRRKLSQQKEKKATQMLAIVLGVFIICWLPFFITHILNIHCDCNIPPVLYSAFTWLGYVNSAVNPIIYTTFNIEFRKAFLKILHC
How it was run: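 Tetracycline-induced HEK293 T-REx cells with force-coupled D2 receptor, plated overnight at 30 C, loaded with no-wash calcium dye. After a 10 s baseline, compound was pin-added and calcium flux read kinetically for 180 s; calcium rises flagged agonists.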
Note: 0% is about no effect.

activation, active:
O=C(CC1NCCc2ccccc21)Nc1cccc(Cl)c1 (centres undefined) 35.2%
CC(C)(C)C(=O)OCc1nc(-c2ccc(O)c(O)c2)cs1 73.8%
O=C(c1cccs1)N1CCN(Cc2ccc3c(c2)OCO3)CC1 84.2%
CC1=CC2=NC(=O)/C(=C/c3coc4ccccc4c3=O)C(=N)N2O1 49.9%
COc1ccc(OC)c(C(=O)c2ccc(C(=O)N3CCN(Cc4csc(C)n4)CC3)cc2)c1 37.6%
Oc1ccc(CN2CCN(c3ncccn3)CC2)cc1 84.4%
OCC1(Cc2ccccc2)CCN(Cc2cc3ccccc3o2)CC1 58.8%
O=C(CN1CCN(c2cccc(Cl)c2)CC1)Nc1ccc(S(=O)(=O)N2CCOCC2)cc1 56.5%
O=c1cc(CCl)nc2scc(-c3ccccc3)n12 39.4%
O=C(CNCc1cccs1)Nc1cc(S(=O)(=O)N2CCCC2)ccc1Cl 57.6%
Cc1cc2nc3c(=O)n(Cc4ccccc4)c(=O)[nH]c3nc2cc1N 64.2%

activation, inactive:
Cc1ccc(C)c(CN2C(=O)c3ccccc3S(=O)c3ccc(C(=O)N4CCOCC4)cc32)c1 (centres undefined) 0.908%
CCN(CC)CCC(c1ccc2c(c1)OCO2)c1c(OC)cc(OC)c2c(-c3ccccc3)cc(=O)oc12 (centres undefined) -1.38%
O=C(Oc1cccc(O)c1)C1CCCCC1 0.57%
O=C(c1ccco1)N1CCN(C(=O)c2ccc(COc3ccc(F)cc3)o2)CC1 -1.15%
Cc1cccc(S(=O)(=O)c2cn(Cc3ccccc3)c3cc(N4CCOCC4)c(F)cc3c2=O)c1 -0.108%
O=C(Nc1ccccc1C(=O)N1CCCCC1)c1ccco1 -0.0145%
Cc1cccc(NC(=O)CN(c2ccc(C(C)C)cc2)S(=O)(=O)c2c(C)nn(C)c2C)c1C 0.387%
COc1cc(NC(=O)c2nn(-c3ccc(C)cc3)c(=O)c3c2c2ccccc2n3C)cc(OC)c1OC -0.5%
Cc1ccccc1NC(=O)Cn1c(=O)n(Cc2ccco2)c(=O)c2ccc(C(=O)NC3CCCC3)cc21 0.581%
Cc1csc2nc(COC(=O)c3ccccc3NC(=O)c3ccccc3Cl)cc(=O)n12 0.344%
COc1cc(C(=O)N2CCN(c3ccc(Nc4ccc(C)cc4)nn3)CC2)cc(OC)c1OC -0.205%
CCN(CCCNC(=O)c1ccc(Sc2ccc(C)cc2)c(NC(C)=O)c1)c1cccc(C)c1 0.373%
O=C(Nc1cc(-c2nc3ccccc3o2)ccc1Cl)c1cc([N+](=O)[O-])ccc1N1CCOCC1 -0.175%
C=CCNC(=O)/C=C/c1ccc(C(C)C)cc1 0.0403%
COc1ccc(OC)c2sc(N3CCN(C(=O)C4COc5ccccc5O4)CC3)nc12 (centres undefined) -0.0345%
COc1ccccc1CNc1ccc(-c2nc(-c3ccccc3C)no2)cc1[N+](=O)[O-] 2.39%
CCn1cc(C(=O)N2CCN(c3cc(Cl)ccc3C)CC2)c(=O)c2cc(S(=O)(=O)N3CCCC3)ccc21 0.428%
COc1ccccc1-c1noc(-c2ccc(NCc3ccccc3)c([N+](=O)[O-])c2)n1 -0.924%
CCn1c(=O)c(=O)n(CC)c2cc(N3CCCCC3)c(NC(=O)c3cccc(F)c3)cc21 -0.09%
CCc1ccc2oc(-c3ccc(NC(=O)c4cc5ccccc5o4)cc3)nc2c1 0.271%
CC(C)S(=O)(=O)c1oc(-c2ccc(F)cc2)nc1S(=O)(=O)c1ccc(F)cc1 6.9%
Cc1ccc(F)cc1NC(=O)N1CCCN(c2ccc(C(F)(F)F)cn2)CC1 0.948%
COc1ccc(-c2nn3c(=O)cc(CN4CCN(C(=O)c5ccc(OC)c(OC)c5)CC4)nc3s2)cc1 0.0582%
COc1ccc(CCC(=O)NCc2ccc3c(c2)CCN3C(=O)c2ccc(F)cc2)cc1 1.61%
COC(=O)c1ccc(NC(=O)c2cnn(-c3ccc(Cl)cc3)c2C2CCN(C(=O)OC(C)(C)C)CC2)cc1 -0.0655%
O=C(NCCCN1CCCCCC1)C1CC(=O)N(C2CCCC2)C1 (centres undefined) 0.131%
O=C(CC1NCCNC1=O)Nc1cc(Cl)cc(Cl)c1 (centres undefined) -0.701%
CCN(CCCNC(=O)CSc1cc(=O)n(C)c2cc(Cl)ccc12)c1cccc(C)c1 0.221%
COc1cc(OC)c(NC(=O)c2cc(S(=O)(=O)N3CCCC3)cn2C)cc1Cl 2.37%
CCCN(CCC)CCNC(=O)Cn1cnc2sc(C)c(S(=O)(=O)N3CCC(C)CC3)c2c1=O 0.0784%
COc1ccc(CCNC(=O)C(=O)NCC(c2ccco2)S(=O)(=O)c2cccs2)cc1OC (centres undefined) 0.136%
Cc1ccccc1-n1c(C)cc(/C=C2\NC(=O)NC2=O)c1C -0.336%
CCC1(c2ccccc2)NC(=O)N(CC(=O)c2ccc3c(c2)OCO3)C1=O (centres undefined) 0.171%
COc1ccc(NC(=O)C2CCN(c3ccc(Sc4ccc(C)cc4)nn3)CC2)c(OC)c1 -0.0405%
CCc1ccc(CN(Cc2ccco2)C(=O)COc2ccc(Cl)c(C)c2)cc1 3.85%
O=C1c2cccc3c([N+](=O)[O-])ccc(c23)C(=O)N1CC1CCCO1 (centres undefined) 3%
Cc1c(CCNC(=O)c2ccc(C(F)(F)F)cc2)sc2nc(-c3ccc(F)cc3)nn12 -2.35%
CCNS(=O)(=O)c1ccc(NC(=O)CSc2nc(-c3ccco3)cc(C(F)(F)F)n2)cc1 -0.45%
CCOC(=O)c1c(C)[nH]c(CCC(=O)Nc2ccc(OC)c(OC)c2)c1C -0.832%
O=c1cc(CN2CCN(c3cccc(Cl)c3)CC2)c2cc3c(cc2o1)CCCC3 -0.276%
COc1cc(C(=O)NCC(c2ccc(Cl)cc2)N2CCOCC2)cc(OC)c1OC (centres undefined) -0.027%
Cc1cc(C)n2nc(C(=O)Oc3ccc4c(c3)OCO4)nc2n1 -0.808%
Cc1ccc(-n2c(=O)c3cccnc3n2CC(=O)NCc2ccc(F)cc2)cc1C 0.0353%
